Hits are enriched below; roughly 5.7% of the tested compounds scored in any of these assays.
hgDAF12 agonist: hgDAF-12 agonism, primary luciferase screen; AID 687014; hit rate 1.8% among 370,000; activation, % at 6.8 µM; HEK293 GAL4-hgDAF12 UAS-luciferase reporter, agonist luminescence; normalized to butyrate control;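 active = activation above a cutoff set at the mean of all screened compounds plus 3 SD, cut at about 10% in these data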;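 note: 0% = DMSO wells and 100% = sodium butyrate wells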
ssDAF12 agonist: S. stercoralis DAF-12 activation, primary screen. HEK293 ssDAF-12/GRIP1 lit1-tk-luc reporter, luminescence; % of 3 µM dafachronic acid response. activation, % at 6.8 µM. hit rate 1% among 370,000. AID 652126;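 active = activation above the mean over all tested compounds plus 3 SD, cut at about 0.9% in these data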;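 note: 0% = DMSO-only wells and 100% = 3 µM delta7-dafachronic acid wells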
DAX1 inh-1: inhibits human nuclear receptor DAX1; P51843; HEK293 Gal4-DAX1 luciferase reporter, luminescence; inhibition, % at 6.75 µM; hit rate 0.99% among 340,000; AID 504766;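 active = inhibition above the mean over all tested compounds plus 3 SD, cut at about 4.2% in these data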;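 note: 0% = DAX1-transfected cells with DMSO and 100% = empty-vector control cells with DMSO; inhibition shows as a rise in luminescence from relieved DAX1 repression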
Target sequence (P51843 207-470 limits assumed): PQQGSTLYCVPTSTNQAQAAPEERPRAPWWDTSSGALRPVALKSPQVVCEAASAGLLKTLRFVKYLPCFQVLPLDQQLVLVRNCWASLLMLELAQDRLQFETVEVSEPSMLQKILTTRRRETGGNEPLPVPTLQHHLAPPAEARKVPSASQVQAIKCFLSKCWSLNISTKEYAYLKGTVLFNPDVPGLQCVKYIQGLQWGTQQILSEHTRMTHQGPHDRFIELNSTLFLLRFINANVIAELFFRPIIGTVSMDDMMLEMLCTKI
hcDAF12 agonist: H. contortus DAF-12 activation, primary screen. activation, % at 6.8 µM. HEK293 hcDAF-12 lit1-tk-luc reporter, luminescence; 0% DMSO, 100% Δ7-dafachronic acid. hit rate 1.4% among 370,000. AID 652067;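 active = activation above the mean of all tested compounds plus 3 SD, cut at about 5.5% in these data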;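 note: 100% = response to 3 µM Δ7-dafachronic acid high control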
DAX1 inh-2: blocks DAX1 repression of SF-1 activated StAR promoter | HEK293T StAR-luciferase reporter, SF-1/DAX-1 repression relief | inhibition, % at 6.8 µM | hit rate 1.1% among 370,000;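 active = inhibition above the mean over all tested compounds plus 3 SD, cut at about 3.6% in these data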;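 note: 0% = DAX-1 cells with DMSO and 100% = cells lacking DAX-1 with DMSO; higher inhibition means more luminescence from relief of DAX-1 repression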
AHR act: human AHR activation. P35869. AHR-responsive luciferase reporter cells, luminescence. activation, % at 5 µM. hit rate 2.5% among 320,000. AID 2796; in the data active = activation above about 47%;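 note: 0% = vehicle wells and 100% = reference agonist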
* = called active by the depositor.

Cc1ccc(CC(=O)c2ccc(Cl)cc2)cc1 was read as hgDAF12 agonist 1, ssDAF12 agonist -1, DAX1 inh-1 1, hcDAF12 agonist 3, DAX1 inh-2 0 and AHR act -3.
For O=Nc1ccc(NO)c2ccccc12 the results were hgDAF12 agonist -1, ssDAF12 agonist 1.2*, DAX1 inh-1 -1, hcDAF12 agonist 3 and DAX1 inh-2 -3.
`Cc1cc(-c2ccc(Cl)cc2)c2cnn(C(C)C)c2n1` gave hgDAF12 agonist 1, ssDAF12 agonist -1, DAX1 inh-1 -2, hcDAF12 agonist 0, DAX1 inh-2 1 and AHR act 5.
Screening CCOc1ncccc1C(=O)NCc1ccccc1Cl returned hgDAF12 agonist 1, ssDAF12 agonist -2, DAX1 inh-1 5.7*, hcDAF12 agonist -1, DAX1 inh-2 0 and AHR act 11.
For c1ccc(C2NCCc3ccccc32)cc1 (configuration not stated) the results were hgDAF12 agonist 1, ssDAF12 agonist -1, DAX1 inh-1 2, hcDAF12 agonist -1, DAX1 inh-2 0 and AHR act -1.
For C=CCc1c(C)nc(C)nc1N/N=C/c1ccc(N(C)C)cc1 the results were hgDAF12 agonist 1, ssDAF12 agonist -1, DAX1 inh-1 0, hcDAF12 agonist -3, DAX1 inh-2 -1 and AHR act 79*.
Cc1cc(C)n2nc3nc(N4CCCC4)nc(-c4ccccc4)c3c2n1 was read as DAX1 inh-1 1 and AHR act 32.
For CC1=CC(=O)C(C(C)C)=C/C1=N\OC(=O)c1cccc2nc(C)oc12 the results were hgDAF12 agonist -2, ssDAF12 agonist 0, DAX1 inh-1 1, hcDAF12 agonist 5.7*, DAX1 inh-2 0 and AHR act 2.
`CC1(C(=O)Nc2ccc3nc[nH]c3c2)CCN1C(=O)CCc1ccccc1` (configuration not stated) gave hgDAF12 agonist 2, ssDAF12 agonist -1, hcDAF12 agonist -2 and DAX1 inh-2 0.
Screening CCOC(=O)C1CCN(C(=O)c2cc3cc(Cl)ccc3[nH]2)CC1 returned hgDAF12 agonist 4, ssDAF12 agonist -1, DAX1 inh-1 1, hcDAF12 agonist 6.5*, DAX1 inh-2 0 and AHR act 25.
CCOC(=O)CSc1nnc(Cn2nnc3ccccc32)n1-c1ccc(F)cc1 was read as hgDAF12 agonist 0, ssDAF12 agonist -1, hcDAF12 agonist 0, DAX1 inh-2 0 and AHR act -1.
Screening Nc1cc(Cl)ccc1C(=O)OCC(=O)NC(=O)NCc1ccccc1 returned hgDAF12 agonist 2, ssDAF12 agonist -2, DAX1 inh-1 -1, hcDAF12 agonist -2, DAX1 inh-2 0 and AHR act 8.
For COc1ccc(C(C(C(=O)c2ccco2)N2CCOCC2)N2CCOCC2)cc1 (configuration not stated) the results were hgDAF12 agonist 0, ssDAF12 agonist -1, DAX1 inh-1 0, hcDAF12 agonist 1, DAX1 inh-2 1 and AHR act 13.
`COc1ccc(C(=O)/C=C2\C(=O)Nc3ccc(Br)cc32)cc1` gave hgDAF12 agonist 1, ssDAF12 agonist -1, DAX1 inh-1 0, hcDAF12 agonist 0 and DAX1 inh-2 -1.
Screening O=C(COC(=O)C1=COCCO1)Nc1ccccc1 returned hgDAF12 agonist 1, ssDAF12 agonist 0, DAX1 inh-1 4.4*, hcDAF12 agonist 1, DAX1 inh-2 1 and AHR act 2.
CCC(=O)Nc1ccc(Cl)c(NC(=O)c2ccccc2OC)c1 was read as hgDAF12 agonist 1, ssDAF12 agonist -1, DAX1 inh-1 -1, hcDAF12 agonist -1, DAX1 inh-2 0 and AHR act 51*.
For CCCCNC(=O)CSc1nc2ccc(N3CCOCC3)cc2c(=O)n1CCc1ccccc1 the results were hgDAF12 agonist 3, ssDAF12 agonist -1, DAX1 inh-1 1, hcDAF12 agonist 2, DAX1 inh-2 1 and AHR act 58*.
`COc1ccc(/C=C2\SC(=S)N(CCC(=O)Nc3cccc(O)c3)C2=O)cc1OC` gave hgDAF12 agonist 1, ssDAF12 agonist -1, DAX1 inh-1 0, hcDAF12 agonist -1, DAX1 inh-2 0 and AHR act -1.
`N#Cc1ccccc1COC(=O)c1cc(=O)c2ccccc2o1` gave hgDAF12 agonist 2, ssDAF12 agonist -1, DAX1 inh-1 2, hcDAF12 agonist 6.4*, DAX1 inh-2 0 and AHR act 3.
`CCOc1ccc(/C=C2\SC(=S)N(CCC(=O)Nc3cccc(C(=O)O)c3)C2=O)cc1` gave hgDAF12 agonist -2, ssDAF12 agonist -1, DAX1 inh-1 0, hcDAF12 agonist 2, DAX1 inh-2 0 and AHR act 14.
Screening CCc1ccc(C(=O)Nc2ccc3c(c2)n(C)c(=O)n3C)cc1 returned hgDAF12 agonist 2, ssDAF12 agonist -1, DAX1 inh-1 5.9*, hcDAF12 agonist -1, DAX1 inh-2 0 and AHR act 30.
For Cc1ccccc1C(=O)NNC(=O)c1cccn1C the results were hgDAF12 agonist 4, ssDAF12 agonist 0, DAX1 inh-1 1, hcDAF12 agonist 3, DAX1 inh-2 4.0* and AHR act 9.
Nc1ccc2c3c(cccc13)CC2 was read as hgDAF12 agonist 3, ssDAF12 agonist 0, DAX1 inh-1 1, hcDAF12 agonist 2, DAX1 inh-2 -1 and AHR act 55*.
`Cc1cc(C)c(C#N)c(Sc2ccccc2N)n1` gave hgDAF12 agonist 1, ssDAF12 agonist 1, DAX1 inh-1 1, hcDAF12 agonist 4, DAX1 inh-2 0 and AHR act 49*.
For CC(=NNC(=S)N1CCC1)c1ccccn1 the results were hgDAF12 agonist -5, ssDAF12 agonist -1, DAX1 inh-1 -6, hcDAF12 agonist -4 and DAX1 inh-2 -5.
`COc1ccc(C2N=C(Nc3ccc(C)cc3)Nc3nc(C)cc(=O)n32)cc1` (configuration not stated) gave hgDAF12 agonist 0, ssDAF12 agonist -1, DAX1 inh-1 1, hcDAF12 agonist -1, DAX1 inh-2 -1 and AHR act 18.
Cc1ccc(C(=O)NNC2=NCCC2)cc1 was read as hgDAF12 agonist -2, ssDAF12 agonist 0, DAX1 inh-1 -1, hcDAF12 agonist 0, DAX1 inh-2 0 and AHR act 2.
`Cc1cc(CNC(=O)COc2ccc(C)c(C)c2)c2ccccc2n1` gave hgDAF12 agonist -3, ssDAF12 agonist -2, DAX1 inh-1 -1, hcDAF12 agonist -1, DAX1 inh-2 0 and AHR act 6.
